Laboratory results taken from PubChem BioAssay (EPA / NIEHS).
The source made the active and inactive calls. How the source made its calls: active means hit-call score of the fitted dose curve at least 0.9, where 1 is the maximum; inactive means score below 0.9.

Tests used:
[1] = BSK_hDFCGF_SRB: Viability Assessment in the BioMAP Diversity Plus: hDFCGF Assay (AID 2283061); details: primary human foreskin fibroblasts;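 further: cells exposed to compound for 24 h before the read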
Outline: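 SRB-based viability read on primary human skin fibroblasts at 24 h: TCA fixation, 0.1% dye, 560 nm. Gain or loss of signal is fitted against the DMSO negative control.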

[2] = read-out: TIMP metallopeptidase inhibitor 1 (TIMP1), TIMP1 (gene 7076); assay: BSK_hDFCGF_TIMP1: BioMAP Diversity Plus: hDFCGF Assay for TIMP metallopeptidase inhibitor 1 (TIMP1) Biomarker Activity (AID 2283062); details: primary human foreskin fibroblasts; actives raise or lower the signal
Outline: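 Bidirectional curve fitting against DMSO baseline yielded this endpoint, based on ELISA detection of TIMP-1 in primary human foreskin fibroblasts exposed to compound for 24 h.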

[3] = read-out: Monokine induced gamma interferon (MIG), CXCL9 (gene 4283); assay: BSK_hDFCGF_MIG: BioMAP Diversity Plus: hDFCGF Assay for Monokine induced gamma interferon (MIG) Biomarker Activity (AID 2283063); details: primary human foreskin fibroblasts; actives raise or lower the signal
Outline: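 Endpoint derived by bidirectional fitting relative to DMSO; MIG quantified via ELISA in primary human foreskin fibroblasts harvested 24 h after dosing.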

[4] = read-out: Matrix Metallopeptidase 1 (MMP1), MMP1 (gene 4312); assay: BSK_hDFCGF_MMP1: BioMAP Diversity Plus: hDFCGF Assay for Matrix Metallopeptidase 1 (MMP1) Biomarker Activity (AID 2283064); details: primary human foreskin fibroblasts; actives raise or lower the signal
Outline: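 hDFCGF primary fibroblasts (human foreskin); chemical added; 24 h; MMP1 by ELISA; bidirectional fit vs DMSO.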

[5] = read-out: Vascular cell adhesion molecule 1 (VCAM1), VCAM1 (gene 7412); assay: BSK_hDFCGF_VCAM1: BioMAP Diversity Plus: hDFCGF Assay for Vascular cell adhesion molecule 1 (VCAM1) Biomarker Activity (AID 2283065); details: primary human foreskin fibroblasts; actives raise or lower the signal;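 on AC50: VCAM-1 protein level quantified by ELISA after 24 h chemical exposure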
Outline: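 Measured after 24 h chemical treatment of primary human skin fibroblasts, VCAM-1 was detected by ELISA and concentration-response analysed in both directions versus DMSO vehicle.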

[6] = read-out: Plasminogen activator inhibitor-1 (PAI1), SERPINE1 (gene 5054); assay: BSK_hDFCGF_PAI1: BioMAP Diversity Plus: hDFCGF Assay for Plasminogen activator inhibitor-1 (PAI1) Biomarker Activity (AID 2283066); details: primary human foreskin fibroblasts; actives raise or lower the signal
Outline: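 Primary dermal fibroblasts (human foreskin), hDFCGF system; compound 24 h; PAI-1 by ELISA; bidirectional fit vs DMSO control.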

[7] = read-out: Intercellular Adhesion Molecule 1 (ICAM1), ICAM1 (gene 3383); assay: BSK_KF3CT_ICAM1: BioMAP Diversity Plus: KF3CT Assay for Intercellular Adhesion Molecule 1 (ICAM1) Biomarker Activity (AID 2283067); details: primary human keratinocytes with fibroblasts; actives raise or lower the signal
Outline: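 Bidirectional curve fitting against a DMSO baseline was applied to ICAM-1 ELISA signal from primary human skin co-cultures harvested 24 h after treatment, with SRB staining of parallel wells for overt cytotoxicity.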

[8] = read-out: Interferon-gamma inducible Protein 10 (IP10), CXCL10 (gene 3627); assay: BSK_KF3CT_IP10: BioMAP Diversity Plus: KF3CT Assay for Interferon-gamma inducible Protein 10 (IP10) Biomarker Activity (AID 2283068); details: primary human keratinocytes with fibroblasts; actives raise or lower the signal
Outline: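 ELISA read-out of IP-10 after 24 h chemical dosing of human skin primary co-culture (keratinocytes, foreskin fibroblasts). Gain or loss of signal relative to DMSO, bidirectional curve fit.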

[9] = BSK_KF3CT_SRB: Viability Assessment in the BioMAP Diversity Plus: KF3CT Assay (AID 2283069); details: primary human keratinocytes with fibroblasts;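 further: total protein by sulforhodamine B staining as a cytotoxicity measure; read 24 h after compound addition; fitted for both signal gain and loss against DMSO baseline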
Outline: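 Keratinocytes co-cultured with foreskin fibroblasts (human primary); chemical added, 24 h; fix 10% TCA, stain 0.1% SRB, A560. Bidirectional fit vs DMSO.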

[10] = read-out: Interleukin-1 alpha (IL1a), IL1A (gene 3552); assay: BSK_KF3CT_IL1a: BioMAP Diversity Plus: KF3CT Assay for Interleukin-1 alpha (IL1a) Biomarker Activity (AID 2283070); details: primary human keratinocytes with fibroblasts; actives raise or lower the signal
Outline: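 Chemicals were dosed onto co-cultured human keratinocytes and foreskin fibroblasts, IL-1a was quantified by ELISA at 24 h, and activity was fitted in both directions relative to DMSO controls.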

[11] = read-out: Transforming growth factor beta 1 (TGFb1), TGFB1 (gene 7040); assay: BSK_KF3CT_TGFb1: BioMAP Diversity Plus: KF3CT Assay for Transforming growth factor beta 1 (TGFb1) Biomarker Activity (AID 2283072); details: primary human keratinocytes with fibroblasts; actives raise or lower the signal
Outline: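 Primary human skin cells (keratinocytes, foreskin fibroblasts) were co-cultured, exposed to test chemical and sampled at 24 h. TGF-b1 levels were measured by ELISA and fitted bidirectionally relative to DMSO.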

[12] = read-out: C-C motif chemokine 2 (Homo sapiens) (UniProt P13500); assay: BSK_KF3CT_MCP1: BioMAP Diversity Plus: KF3CT Assay for Monocyte Chemoattractant Protein 1 (MCP1/CCL2) Biomarker Activity (AID 2283073); details: primary human keratinocytes with fibroblasts; actives raise or lower the signal
Outline: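 Biomarker MCP-1 is measured by ELISA in primary human keratinocytes co-cultured with foreskin fibroblasts, 24 h after chemical treatment; DMSO serves as the negative control and activity baseline.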

[13] = read-out: Matrix Metallopeptidase 9 (MMP9), MMP9 (gene 4318); assay: BSK_KF3CT_MMP9: BioMAP Diversity Plus: KF3CT Assay for Matrix Metallopeptidase 9 (MMP9) Biomarker Activity (AID 2283074); details: primary human keratinocytes with fibroblasts; actives raise or lower the signal;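 on AC50: MMP9 protein level quantified by ELISA in the co-culture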
Outline: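 Human keratinocyte/foreskin fibroblast co-culture; compound added; 24 h; MMP-9 by ELISA; bidirectional fit vs DMSO baseline.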

[14] = read-out: urokinase plasminogen activator (uPA), PLAU (gene 5328); assay: BSK_KF3CT_uPA: BioMAP Diversity Plus: KF3CT Assay for urokinase plasminogen activator (uPA) Biomarker Activity (AID 2283075); details: primary human keratinocytes with fibroblasts; actives raise or lower the signal
Outline: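 ELISA readout of uPA, analyzed for signal gain or loss relative to DMSO, from a human primary keratinocyte–foreskin fibroblast co-culture measured 24 h after chemical treatment.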

CD40, CD40 (gene 958) = assay: BSK_LPS_CD40: BioMAP Diversity Plus: LPS Assay for CD40 Biomarker Activity (AID 2283076); details: primary human HUVEC with PBMC; actives raise or lower the signal
Outline: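 Using a multiplexed primary human co-culture (umbilical vein endothelium plus PBMC), CD40 was read by ELISA 24 h after dosing, with cytotoxicity tracked by sulforhodamine B staining of parallel cultures and activity fitted bidirectionally versus DMSO.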

[15] = read-out: E-selectin (Homo sapiens) (UniProt P16581); assay: BSK_LPS_Eselectin: BioMAP Diversity Plus: LPS Assay for Eselectin Biomarker Activity (AID 2283077); details: primary human HUVEC with PBMC; actives raise or lower the signal
Outline: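 Dose chemical onto LPS-driven HUVEC/PBMC co-culture; after 24 h, run ELISA for E-selectin; fit up- and down-going responses relative to DMSO control.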

[16] = BSK_LPS_SRB: Viability Assessment in the BioMAP Diversity Plus: LPS Assay (AID 2283079); details: primary human HUVEC with PBMC;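 further: total protein by sulforhodamine B absorbance as a cytotoxicity measure; measured one day after compound addition; fitted in both directions against DMSO so loss or gain of signal counts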
Outline: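 Cytotoxicity endpoint in human endothelial–PBMC co-culture: 24 h exposure, then SRB (0.1%) staining, 560 nm read.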

[17] = read-out: Interleukin-8 (IL8), CXCL8 (gene 3576); assay: BSK_LPS_IL8: BioMAP Diversity Plus: LPS Assay for Interleukin-8 (IL8) Biomarker Activity (AID 2283078); details: primary human HUVEC with PBMC; actives raise or lower the signal
Outline: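 In this LPS system, chemical-treated human umbilical vein endothelium/PBMC co-cultures were harvested at 24 h for IL-8 ELISA.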

[18] = read-out: Interleukin-1 alpha (IL1a), IL1A (gene 3552); assay: BSK_LPS_IL1a: BioMAP Diversity Plus: LPS Assay for Interleukin-1 alpha (IL1a) Biomarker Activity (AID 2283080); details: primary human HUVEC with PBMC; actives raise or lower the signal
Outline: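 Primary human HUVEC and PBMC co-culture stimulated with LPS is dosed and harvested at 24 h. Both increases and decreases in ELISA-measured IL-1a are scored relative to DMSO.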

Measured: AC50

Sequence of E-selectin (Homo sapiens) (P16581 whole entry, looked up): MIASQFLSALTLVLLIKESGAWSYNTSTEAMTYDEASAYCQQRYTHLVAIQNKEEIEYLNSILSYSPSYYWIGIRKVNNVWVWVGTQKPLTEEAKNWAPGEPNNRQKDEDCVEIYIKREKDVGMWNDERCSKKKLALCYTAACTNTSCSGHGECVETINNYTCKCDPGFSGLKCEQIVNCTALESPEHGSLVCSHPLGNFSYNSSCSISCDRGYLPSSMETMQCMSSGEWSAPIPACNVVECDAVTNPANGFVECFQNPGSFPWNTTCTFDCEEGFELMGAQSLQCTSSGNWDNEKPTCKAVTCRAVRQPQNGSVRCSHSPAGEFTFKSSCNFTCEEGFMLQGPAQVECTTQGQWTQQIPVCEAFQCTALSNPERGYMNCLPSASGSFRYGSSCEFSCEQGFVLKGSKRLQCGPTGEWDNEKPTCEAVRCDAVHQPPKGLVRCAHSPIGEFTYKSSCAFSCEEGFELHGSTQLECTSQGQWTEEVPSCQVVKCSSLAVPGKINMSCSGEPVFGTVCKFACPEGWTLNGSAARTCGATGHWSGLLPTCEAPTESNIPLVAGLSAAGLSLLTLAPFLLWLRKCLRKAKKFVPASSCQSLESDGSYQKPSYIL

c1ccc2ccccc2c1
not listed: [17] | [18]
inactive: all other assays above

Cc1cc2c(cc1C(F)(F)F)N(C(=O)Nc1ccc(Oc3cccnc3C)nc1)CC2
inactive: [2] | [3] | [4] | [5] | [6] | [7] | [12] | [15] | [16]
active: [1] 27.6 µM | [8] 29.9 µM | [9] 26.4 µM | [10] 15.5 µM | [11] 23.6 µM | [13] 29.8 µM | [14] 29.2 µM | CD40, CD40 (gene 958) 12.1 µM | [17] 2.7 µM | [18] 3.65 µM

CC[C@H](NC(=O)c1cc(F)ccc1NS(=O)(=O)c1cccc2cccnc12)c1ccccc1
not listed: [16] | [17] | [18]
inactive: all other assays above

CC/C(=C(/CC)c1ccc(O)cc1)c1ccc(O)cc1
active: [1] 25.7 µM | [2] 33.4 µM | [3] 28.1 µM | [4] 28.6 µM | [5] 13.6 µM | [6] 20 µM | [7] 31.8 µM | [8] 17.7 µM | [9] 25.3 µM | [10] 28 µM | [11] 5.87 µM | [12] 11.2 µM | [13] 12.3 µM | [14] 29.3 µM | CD40, CD40 (gene 958) 20 µM | [15] 30.3 µM | [17] 37 µM | [16] 25.4 µM | [18] 29.7 µM

CC1(C)NC(=O)N(c2ccc([N+](=O)[O-])c(C(F)(F)F)c2)C1=O
not listed: CD40, CD40 (gene 958) | [16]
inactive: all other assays above

CN(C[C@@H](CC[N+]12CCC(C3CCCCC3)(CC1)CC2)c1ccc(Cl)c(Cl)c1)C(=O)c1cc(C(F)(F)F)cc(C(F)(F)F)c1
active: [1] 5.86 µM | [2] 7.05 µM | [3] 10.3 µM | [4] 7.58 µM | [5] 7.41 µM | [6] 5.56 µM | [7] 12.3 µM | [8] 7.78 µM | [9] 6.58 µM | [10] 11.2 µM | [11] 7.34 µM | [12] 9.72 µM | [13] 7.39 µM | [14] 10.5 µM | CD40, CD40 (gene 958) 19.1 µM | [15] 26.4 µM | [17] 24.8 µM | [16] 24.6 µM

CC1=CC(=O)/C(=C(/C)O)C(=O)O1
active: [12] 0.396 µM | [18] 20 µM
not listed: [17]
inactive: all other assays above

CCN(Cc1cccnc1)C(=O)c1cccc(Cl)c1[C@]1(C)C(=O)N(Cc2ccc(OC)cc2OC)c2ccc(Cl)cc21
active: [4] 5.9 µM | [6] 9.31 µM | [8] 22.3 µM | [13] 4.21 µM | CD40, CD40 (gene 958) 5.26 µM | [15] 10.8 µM | [16] 6.69 µM | [18] 4.18 µM
not listed: [17]
inactive: all other assays above

CCOC(=O)O[C@H](C)OC(=O)c1ccc2c(c1)cc(C(=O)NC1CCN(C(C)C)CC1)n2Cc1cc(-c2ccc(Cl)s2)on1
active: [1] 4.96 µM | [2] 4.35 µM | [3] 6.08 µM | [4] 6.2 µM | [5] 3.74 µM | [6] 3.81 µM | [7] 9.05 µM | [8] 10.4 µM | [9] 6.24 µM | [10] 6.3 µM | [11] 6.7 µM | [12] 5.86 µM | [13] 8.39 µM | [14] 8.14 µM | CD40, CD40 (gene 958) 6.74 µM | [15] 10.4 µM | [17] 6.76 µM | [16] 5.61 µM | [18] 6.55 µM

COc1cccc([C@H](O)C2CCN(CCc3ccc(F)cc3)CC2)c1OC
not listed: [17] | [18]
inactive: all other assays above

O=c1c(-c2ccc(O)cc2)coc2cc(O)cc(O)c12
active: [1] 14.3 µM | [4] 15.1 µM | [6] 20 µM | [13] 20 µM | CD40, CD40 (gene 958) 14.3 µM | [15] 31.7 µM | [17] 20 µM | [16] 12 µM | [18] 16 µM
inactive: all other assays above

CCCCCCCC[Si](OCC)(OCC)OCC
active: [8] 37.5 µM | [13] 27.6 µM
inactive: all other assays above
